From PubChem BioAssay
Shown are actives, neighbours in structure and some others; about 1.2% of the full set was active somewhere.
LANA-H2A inh: blockers of LANA interaction with H2A/H2B – biochemical, FP readout, HTS, primary screen. cell-free LANA-H2A/H2B peptide, fluorescence polarization. Protein LANA1 (Human herpesvirus 8 type P (isolate GK18)), Q9QR71. actives 0.6% (n = 320,000). inhibition, % (concentration not given with the values); in the data active = inhibition mostly above about 10%, no sharp cut-off; inactive = mostly below about 6.7%
HDAC3 inhib: HDAC3 deacetylase inhibitors, primary screen, biochemical, fluorescence, cell-free homogeneous. Histone deacetylase 3 (Homo sapiens), O15379. recombinant HDAC3, fluorogenic peptide/trypsin coupled. inhibition, % at 8.3 µM. actives 0.15% (n = 320,000). AID 2718, 2010; in the data active = inhibition above about 26%, passing the limit was not always enough
Target sequence (O15379 whole entry, looked up): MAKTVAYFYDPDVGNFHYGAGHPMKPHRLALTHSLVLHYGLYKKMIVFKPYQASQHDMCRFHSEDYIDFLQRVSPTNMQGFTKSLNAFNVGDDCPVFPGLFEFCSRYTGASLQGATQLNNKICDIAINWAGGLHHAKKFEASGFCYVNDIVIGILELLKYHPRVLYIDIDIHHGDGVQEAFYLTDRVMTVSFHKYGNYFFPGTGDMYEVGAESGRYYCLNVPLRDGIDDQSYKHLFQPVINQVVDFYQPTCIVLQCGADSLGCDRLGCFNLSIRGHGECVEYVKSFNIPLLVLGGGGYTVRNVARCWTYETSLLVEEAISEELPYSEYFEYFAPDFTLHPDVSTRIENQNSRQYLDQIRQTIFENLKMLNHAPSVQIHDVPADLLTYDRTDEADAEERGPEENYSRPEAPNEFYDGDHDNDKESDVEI
CR mimetic SO: reduction of superoxide in aged yeast, primary screen, HTS | S. cerevisiae aged cells, superoxide DHE fluorescence; hits give low values | superoxide response (% of plate mean), % at 10 µM | actives 0.18% (n = 330,000) | AID 2690, 2010;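 active = superoxide response under a set limit, about three screen SD below normal, cut at about 65% in these data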;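 note: yeast aged for seven days with compound at 30 °C before DHE staining; 100% = average MFI of all compound-treated wells on the plate with controls excluded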
HIF activator: HIF pathway transcriptional activators, primary screen, cell-based, U2OS HRE-luciferase, luminescence; activation, % at 7.5 µM (by protocol); U2OS HRE-luciferase reporter; normalized: DMSO 0%, desferrioxamine 100%; actives 0.32% (n = 300,000);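 active = mean activation of at least 10% of the iron chelator positive control signal, with at least half of replicates also reaching 10%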
The depositor's hits bear a star; x = not tested or not shown; + = active, no number.

SMILES | LANA-H2A inh | HDAC3 inhib | CR mimetic SO | HIF activator
O=C(Cn1c(SCC(=O)N2CCCc3ccccc32)nc2ccccc21)N1CCCC1 | -4.3 | 0.1 | 103.8 | 69.6*
CC1CCCCN1CCNC(=O)c1ccc2c(c1)N(Cc1cccc(Cl)c1)C(=O)c1ccccc1S2=O (stereo unspecified) | 17.7* | 2.2 | 90.2 | -0.4
Cc1csc(Nc2cccc3ccccc23)n1 | 2.7 | 5.5 | 95.5 | 0.0
CCOC(=O)C1(Cc2ccccc2)CCN(Cc2cccn2-c2nccs2)CC1 | 14.3* | 0.5 | 93.3 | -0.2
Cn1[nH]c(-c2ccccc2)c(/C=N/O)c1=O | 29.3* | -10.5 | 104.5 | -0.1
Cn1nnc2ccccc2c1=O | 6.5 | 1.6 | 89.8 | -0.2
O=C(O)COc1ccc(/C=N/NC(=O)Cc2ccc(Cl)cc2)cc1 | -4.0 | 16.1 | 105.0 | -0.6
Cc1ccccc1C(=O)Nc1ccnn1C1CCN(Cc2cnn(C(C)C)c2)CC1 | 17.1* | -5.0 | 95.8 | -0.1
CC1Sc2ccc(S(=O)(=O)CCC(=O)NCc3ccc(Cl)cc3)cc2NC1=O (stereo unspecified) | -0.3 | -1.2 | 88.7 | 0.3
CCOc1ccc(CCNC(=O)c2ccc(Cl)c(S(=O)(=O)N3CCOCC3)c2)cc1OCC | -1.4 | -1.1 | 99.8 | -0.6
CCCCN(CCCC)c1nc(-c2ccncc2)nc2ccccc12 | 0.6 | 1.2 | 65.4* | -0.1
COc1ccc(/C(C)=N/NC(=O)CNC(=O)/C=C\c2ccccc2)c(OC)c1 | 5.1 | 7.6 | 94.4 | -0.2
COc1ccc(/C=C/C(=O)OCC(=O)NCc2ccco2)c(OC)c1 | 4.2 | 4.1 | 108.6 | 0.6
CCCNC(=O)c1oc2ccc3c(c2c1C)C(O)CC(C)(C)O3 (stereo unspecified) | -2.6 | -44.6 | 96.2 | -26.2
CC(C)NC(=O)CSc1ccccc1C(=O)N1CCN(S(=O)(=O)/C=C/c2ccccc2)CC1 | 17.2* | -2.0 | 91.3 | x
COc1cc(N2CCCC2)c(OC)cc1/C=C(/C#N)c1ccc(F)cc1 | -68.9* | -2.2 | 114.9 | 0.3
O=C1ON=C(c2ccccc2)/C1=C/c1ccc(OS(=O)(=O)c2ccccc2)cc1 | 120.9* | 8.7 | 84.4 | x
CC(=O)c1ccc(COC(=O)c2cc3ccccc3oc2=O)cc1 | 11.2* | -6.5 | 85.3 | 2.4
CCc1ccccc1NC(=O)CSc1nnc(C2CC2)n1CC1CCCO1 (stereo unspecified) | 19.4* | 0.5 | 129.4 | 0.0
COCCCC1CCN(C(=O)C2CCC(=O)N(Cc3ccccc3F)C2)CC1 (stereo unspecified) | -31.1 | -6.7 | 102.2 | 1.1
CCOc1ccc2c(C)c(Cl)c(=O)oc2c1 | 0.4 | -16.6 | 85.5 | 95.7*
COc1ccc(CNC2CCCc3ccccc32)cc1OC (stereo unspecified) | 30.5* | -0.8 | 96.3 | 1.7
CCCCCCn1nc(C(=O)N(CCOC)c2c(N)n(CCCC)c(=O)[nH]c2=O)c2ccccc2c1=O | 17.5* | 2.4 | 99.2 | -0.2
Cc1cc(C)c(C)c(S(=O)(=O)Nc2cccc(S(=O)(=O)Nc3ccccc3C(=O)O)c2)c1C | -3.8 | 5.0 | 80.6 | x
CN(C)S(=O)(=O)c1ccc(C(=O)Nc2ccc3nc(N4CCOCC4)sc3c2)cc1 | 6.1 | -1.4 | 117.7 | x
SMILES | LANA-H2A inh | HDAC3 inhib | CR mimetic SO | HIF activator
CCCC(=O)N1CCCC(c2nc(-c3cccc(OC)c3)no2)C1 (stereo unspecified) | 2.9 | -6.4 | 97.6 | -5.3
COc1ccc(N(Cc2cc3ccc(C)cc3[nH]c2=O)C(=O)C2CCCO2)cc1 (stereo unspecified) | -0.5 | 8.7 | 98.0 | -0.3
COc1ccc(O)c(/C=N/NC(=O)c2ccc(CSc3nc(C)cc(C)n3)cc2)c1 | 0.3 | -7.9 | 104.2 | 29.0*
O=C(COC(=O)CNC(=O)c1ccccc1)NC(=O)NC1CCCCC1 | -2.0 | -7.7 | 93.2 | x
CC(C)(C)NC(=O)CN(Cc1cccs1)C(=O)CNS(=O)(=O)c1ccc(F)cc1 | -0.8 | -0.8 | 93.5 | 0.5
COc1ccc(S(=O)(=O)NC(CC(C)C)C(=O)NC(C)c2cccs2)cc1 (stereo unspecified) | -7.8 | 0.1 | 135.3 | x
O=C(CSC1=NCCS1)N1CCN(c2ccc(Cl)cc2)CC1 | 3.3 | -4.1 | 101.8 | -0.8
COc1ccccc1C1CCN(C(=O)c2ccccc2)CC1 | -4.9 | -1.6 | 95.6 | -0.2
COCCCn1c(=O)/c(=C\c2ccc(OC(F)F)c(OC)c2)s/c1=C(/C#N)C(N)=O | 29.2* | -0.1 | 99.2 | -3.9
